# Bioassay records (PubChem)
# Rows were chosen to be rich in hits. Some 0.85% of all compounds tested hit in one or more screens of this group.
# Mm-Cpn inhibitor = inhibitors of Methanococcus maripaludis chaperonin TRiC (MmCpn). purified Mm-Cpn ATPase, ADP Transcreener TR-FRET. Potency, µM (titrated, usually from 76.9 µM), inactives show top-dose activity, negative = inhibition, usual class: inhibitors. hit rate 0.031% among 330,000. AID 504842; further: potency means the concentration at half of the fitted maximal effect; on the % scale 0 is the no-effect control and ±100 the full control effect; nearly all actives have a fitted effect of over 80% in size
#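 Eu-cryptate anti-ADP/ADP-d2 competition gives a ratio inversely related to ADP. Enzyme at 25 nM was pre-exposed to compound for 10 min, then given 10 uM ATP for 30 min, 37°C throughout.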
# Glioma ERSR ind = ER stress response induction in glioma; Potency, µM, inactives show at the highest dose activation, actives largely listed as activators; U87-MG GRP78 promoter luciferase reporter, 16 h; hit rate 0.02% among 420,000; further: potency means the concentration at half of the fitted maximal effect; series mostly up to about 76 µM; % of control where 0% means no effect; nearly all actives have a fitted effect of over 35% in size
#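 ERSR induction read as luciferase luminescence (Bright-Glo, 10 min at room temperature) in stably transfected human U87-MG glioma cells exposed to compounds for 16 h, using GRP78 as sensor.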
# Akt phos inh = blocks phosphorylation of Akt. Neuro2A IGF-stimulated pAkt S473 HTRF, 20 min; hits give low values. hit rate 0.32% among 360,000. activity change, % for hits at 50 µM; in the data active means activity change below about -80%; inconclusive means mostly about -51% to -80%; further: on the % scale 0 is the no-effect control and ±100 the full control effect
#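 Single-point screen (50 µM final compound) in Neuro2A cells stimulated 20 min with 6 nM IGF at 37 deg C. After lysis, Ser473-phosphorylated Akt read by HTRF (ex 330 nm, em 615/665 nm) as the 665/615 ratio.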
# IDH1 R132H inh = human IDH1 R132H inhibition; O75874; IDH1-R132H enzyme, NADPH consumption, diaphorase/resazurin fluorescence; Potency, µM (doses to about 76.6 µM), inactives show top-dose activity change, negative = inhibition, actives largely listed as inhibitors; hit rate 0.093% among 390,000; further: potency means the concentration at half of the fitted maximal effect; on the % scale 0 is the no-effect control and ±100 the full control effect; nearly all actives have a fitted effect of over 65% in size
# Target sequence (O75874 whole entry R132H, stated change not applied): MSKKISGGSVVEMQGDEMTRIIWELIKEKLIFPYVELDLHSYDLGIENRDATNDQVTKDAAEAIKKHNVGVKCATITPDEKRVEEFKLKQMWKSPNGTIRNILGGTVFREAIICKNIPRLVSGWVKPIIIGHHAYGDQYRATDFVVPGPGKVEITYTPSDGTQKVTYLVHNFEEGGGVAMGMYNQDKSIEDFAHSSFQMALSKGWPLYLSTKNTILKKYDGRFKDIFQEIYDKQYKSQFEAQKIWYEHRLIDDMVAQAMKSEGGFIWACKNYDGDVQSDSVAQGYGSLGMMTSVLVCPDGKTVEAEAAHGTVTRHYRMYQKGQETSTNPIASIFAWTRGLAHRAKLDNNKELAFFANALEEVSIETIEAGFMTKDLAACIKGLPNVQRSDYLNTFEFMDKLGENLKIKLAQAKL
#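 IDH1-R132H (0.5 ug/mL) preincubated 30 min with compound, then NADPH (0.016 mM) and alpha-KG (2 mM) added; 80 min at RT, pH 7.5. Remaining NADPH coupled via diaphorase/resazurin to fluorescence (540/590 nm); concentration-response curves normalized to no-enzyme control.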
# GLS inhibitor = glutaminase GLS (human) inhibition; O94925; GLS enzymatic activity, qHTS titration; Potency, µM (doses to about 45.5 µM), for inactives: top-dose activity change, negative = inhibition, actives largely listed as inhibitors; hit rate 0.21% among 410,000; AID 624170; further: potency means the concentration at half of the fitted maximal effect; on the % scale 0 is the no-effect control and ±100 the full control effect
#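 hKGA; 45 mM KH2PO4 pH 8.2 + 0.02% Tween-20; cpd via pin tool; 1 mM Gln soln; GluOx/HRP/Amplex Red; RT 30 min; fluor. t0 & final.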
# CCT chaperon mod = modulators of cytosolic chaperonin (CCT/TRiC) activity; activity change, % (no concentration beside the values), hits read low; hit rate 0.3% among 360,000; AID 651819; purified chaperonin ATPase assay, HTRF ADP detection, 30 min; in the data active means activity change below about -30%; further: on the % scale 0 is the no-effect control and ±100 the full control effect
#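 Enzyme 40 or 20 nM (batch-dependent) in Tris pH 7.4/KCl/MgCl2/DTT; cpd 76 uM single point; ATP 10 uM; 30 min 37 °C; Transcreener ADP HTRF detection, 30 min RT; ratio 665/615.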
# * hit, by the source's call; i = inactive; ? = inconclusive; / = not tested or not shown; [ ] = dose if it differs, or a comment. Unless noted, the call rests on the fitted dose curve; in most records, active means well fitted curve in the direction sought with a large enough effect; inconclusive means small, poorly fitted or top-dose-only effect, or another doubt; inactive means no such curve, though single readings can be large; an effect the other way counts as inactive or inconclusive.
SMILES,Mm-Cpn inhibitor,Glioma ERSR ind,Akt phos inh,IDH1 R132H inh,GLS inhibitor,CCT chaperon mod
O=c1c2cccc(Cl)c2nc2n1Cc1ccccc1-2,-5%,8%,i,15%,13µM*,2
CCN(CC)S(=O)(=O)c1ccc(NC(=O)C2COc3ccccc3O2)cc1 (configuration not stated),1%,4%,-121%*,4%,18%,-8
COC(=O)c1cc(CNC(=O)c2ccc3ncccc3c2)cc(NC(=O)c2ccccc2Cl)c1,/,-2%,/,/,/,/
O=[N+]([O-])c1cc(S(=O)(=O)N2CCCCCC2)ccc1F,2%,-15%,i,46µM*,6%,0
C#CCOC(=O)Nc1cccn(Cc2c(Cl)cccc2Cl)c1=O,-1%,0%,-120%*,0%,15%,-4
Cc1cccc(C)c1N1C(=O)[C@@H]2C(c3ccccc3Cl)=NO[C@@H]2C1=O,-1%,1%,i,-1%,4%,0
CN(C)c1nc2cc(Cl)ccc2cc1CN(Cc1ccc2c(c1)OCO2)C(=O)c1ccoc1,/,-3%,/,/,/,/
CCc1nc2cc(C(=O)N3CCCN(C=O)CC3)cc(NC(=O)c3ccccc3OC)c2n1C,/,-1%,/,/,/,/
CCOC(=O)C1(C)NC(c2cccs2)C2C(=O)N(c3ccccc3)C(=O)C21 (configuration not stated),0%,-7%,i,-6%,-3%,0
COc1ccc(-c2oc(=O)c3cc(OC)c(OC)cc3c2-c2ccc3c(c2)OCO3)cc1,-5%,-1%,i,21%,0%,-1
Fc1ccc(NCc2cccnc2)cc1,1%,-5%,i,2%,25%,1
CC1CCCN(Cc2cnc(Cl)s2)C1 (configuration not stated),0%,-3%,-108%*,-1%,1%,1
CCC1C(=O)NCCN1Cc1ccc2c(c1)CN(Cc1cc(OC)c3c(c1)OCO3)CCO2 (configuration not stated),/,-4%,/,/,/,/
COc1ccc(C(C(=O)NC2CCCC2)N(C(=O)c2ccco2)c2ccc3c(c2)OCO3)cc1OC (configuration not stated),0%,-2%,-109%*,-5%,8%,-2
Cc1ccc(Nc2nc3ccccc3n3cnnc23)cc1Cl,-7%,3%,i,-8%,-5%,-50*
Cc1ccc(CCNC(=O)CS(=O)Cc2nc(-c3ccccc3Cl)oc2C)cc1 (configuration not stated),0%,-5%,/,2%,3%,-60*
COC(=O)[C@@]1(Cc2ccccc2)[C@H]2C(=O)N(C)C(=O)[C@H]2[C@H]2CN=C(SCc3ccc(Cl)cc3)N21,0%,-3%,i,2%[38.3 µM],3%,-1
CSc1nnc(CNC(=O)c2c(-c3ccccc3)noc2C)n1-c1ccc(F)cc1,/,-4%,/,/,/,/
CCOC(=O)c1ccc(NC(=O)CN2CCN(Cc3ccccc3)CC2)cc1,3%,2%,i,5%,-8%,-86*
OCC1O[C@H]([S-])[C@H](O)[C@@H](O)[C@@H]1O.[Au+] (some centres not stated),/,-4%,/,/,/,/
O=c1c2ccccc2nnn1CSc1nc2ccccc2[nH]1,-19%,-1%,i,23%,9%,-5
CC(=O)Nc1ccc(Cc2ccncc2)cc1,-2%,-6%,-113%*,-12%,-2%,-2
Cc1cc(=O)oc2c(O)c(O)ccc12,/,28µM*,i,10%,?,1
Cc1ncc2c(c1CNC(=O)/C=C/c1cccs1)CCN(C(=O)C1CC(=O)OC13CCCCC3)C2 (configuration not stated),/,-3%,/,/,/,/
COc1ccc(/C=N/NC(=O)c2cc(-c3ccc(C)cc3C)nc3ccccc23)cc1COC(C)=O,-1%,-5%,-89%*,8%,0%,1
SMILES,Mm-Cpn inhibitor,Glioma ERSR ind,Akt phos inh,IDH1 R132H inh,GLS inhibitor,CCT chaperon mod
C#Cc1cccc(C(=O)NCc2nc(-c3ccccc3NC(C)=O)oc2C)c1,/,-3%,/,/,/,/
COc1cccc(-n2c([S-])c(C(=O)Nc3ccc(S(=O)(=O)N4CCOCC4)cc3)[n+]3cc(C(N)=O)ccc23)c1,-4%,1%,i,7%,3%,-41*
COc1ccc(S(=O)(=O)Nc2ccc(Cc3ccncc3)cc2)cc1C,1%,-3%,i,1%,1%,-1
CS(=O)(=O)c1ccc(-c2ccc3c(c2)CC(CNC(=O)C2(N4CCOCC4)CCCCC2)O3)cc1 (configuration not stated),/,-2%,/,/,/,/
COc1ccc(NC(=O)CN2CCN(c3ccc(C)cc3C)CC2)cc1,0%,0%,i,5%,-20%,-55*
CC1=Nn2c(nnc2-c2ccco2)SC1,-1%,4%,-102%*,2%,-2%,0
CCOc1ccccc1NC=C1C(=O)OC2(CCCCC2)OC1=O,2%,-2%,i,1%,-4%,-38*
Oc1ccc(/C=N\Nc2cc(N3CCOCC3)nc(N3CCOCC3)n2)c(O)c1,2%,1%,i,9%,4%,-52*
COCC(=O)Nc1cc(C(=O)NC2CCCc3ccccc32)c2c(c1)nc(-c1ccncc1)n2C (configuration not stated),/,-1%,/,/,/,/
Cc1ccccc1/C=N/Nc1nc2ccccc2[nH]1,-13%,5%,i,-8%,20%,-1
CCCCC/C=C/C/C=C/CCCCCCCC(=O)NC(C)c1ccccc1 (configuration not stated),/,-3%,/,/,2%,/
COc1ccc2[nH]c3c(=O)n(Cc4ccc(C(=O)N5CCCC5)cc4)c(=S)[nH]c3c2c1,0%,1%,i,-2%,10µM*,1
O=c1[nH]c(/C=C/c2ccccc2Cl)c([N+](=O)[O-])c(=O)[nH]1,-1%,-1%,i,-21%,5%,0
COc1ccc2c(c1)-c1nc(-n3ncc(C(=O)N(C)CC4CCCN(C)C4)c3C)ncc1CC2 (configuration not stated),/,-5%,/,/,/,/
O=C1CCN(Cc2cccn2-c2ccccn2)CCN1Cc1ccccc1C(F)(F)F,/,-3%,/,/,/,/
CC(C)c1ccc(N2C(=O)[C@@H]3Cc4ccccc4CN3C2=O)cc1,-2%,-2%,-108%*,1%,-5%,1
O=C(O)C1Sc2[nH]c(=O)sc2C2c3cc(Br)ccc3OC(=O)C12 (configuration not stated),-10%,-2%,i,0%,10µM*,0
N#C/C(=C(/O)COC(=O)CCCNC(=O)c1ccc(Cl)cc1)c1nc2ccccc2[nH]1,1%,-1%,-102%*,-5%,12%,-8
Cc1ccc(Cl)c(NC(=O)COC(=O)c2nn(C)c(=O)c3ccccc23)c1Cl,1%,-4%,i,1%,-5%,-43*
